{"source": "PubChem BioAssay (NCI)", "note": "Compounds without any hit were thinned out: in the full panel of roughly 83,000, 20% have a hit.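 Cells were grown in 96-well plates and exposed to the test compound at a single concentration for 48 hours; results are reported as percent growth, with values below 10 considered active.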 Calls of active or inactive are those of the source.", "data": [{"system": "HL-60(TB) leukemia", "test": "NCI-60 one-dose screen, 48 h (100 = growth as untreated, 0 = no growth, -100 = all killed)", "settings": "10 µM unless noted", "values": [{"compound": "COC(c1ccccc1)C(Br)C(=O)c1ccccc1", "note": "(stereo not drawn)", "growth": "79.1% (inactive)"}, {"compound": "CNC(=O)c1cccnc1", "growth": "99.5% (inactive)"}, {"compound": "O=C(Cn1ccnc1)Nc1ccc(-c2nc3ccccc3s2)cc1", "growth": "77.3% (inactive)"}, {"compound": "CC1(C)C(=O)/C(=C\\c2cccnc2)C[C@]2(C)[C@H]3CC=C4[C@@H]5C[C@@](C)(C(=O)O)CC[C@]5(C)CC[C@@]4(C)[C@]3(C)CC[C@@H]12", "growth": "104% (inactive)"}, {"compound": "COc1ccc(C2=NNC(c3ccc(Oc4nc5c(c(=O)n(C)c(=O)n5C)n4C)c(OC)c3)C2)cc1", "note": "(stereo not drawn)", "growth": "90.6% (inactive)"}, {"compound": "O=C(/C=C/c1cn(-c2ccccc2)nc1-c1ccc(Cl)cc1)c1ccc(F)cc1", "growth": "56.6% (inactive)"}, {"compound": "Cn1c(=O)c2[nH]c(NN)nc2n(C)c1=O", "growth": "91.6% (inactive)"}, {"compound": "COc1cc(Cc2cc(-c3ccccc3)n[nH]c2=O)cc(OC)c1OC", "growth": "53.4% (inactive)"}, {"compound": "c1ccc([P+](CCCc2n(Cc3ccc4ccccc4c3)c3ccccc3[n+]2Cc2ccc3ccccc3c2)(c2ccccc2)c2ccccc2)cc1", "growth": "22.6% (inactive)"}, {"compound": "COc1ccc(C(O)c2cc3c(N)c(C(=O)Nc4cccc(Br)c4C)sc3nc2C)cc1", "note": "(stereo not drawn)", "growth": "-41% (active)"}, {"compound": "CSCCC(NC(=O)c1ccccc1)C(=O)N/N=C1\\S/C(=C/c2ccc(Cl)cc2)C(=O)N1C", "note": "(stereo not drawn)", "growth": "51.6% (inactive)"}, {"compound": "C=CC(=O)Nc1cccc(Nc2nc(Nc3ccc(N4CCN(C(C)=O)CC4)cc3OC)ncc2C(F)(F)F)c1", "growth": "-25.2% (active)"}, {"compound": "COc1ccc(C(=O)N2CCN(C(=O)c3cc(OC)c(OC)c(OC)c3)CC2)cc1OCCCCOc1cc2c(cc1OC)C(=O)N1CCC[C@H]1C=N2", "growth": "147% (inactive)"}]}]}
